test: viability profiling in RPMI8226 myeloma cells – cell-based, resazurin fluorescence, basal, 24 h, PK04 Diversity Set, profiling panel (AID 1180); conditions: higher = more signal;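 note: RPMI8826 multiple myeloma cell line at 5000 cells per well; test concentration not given here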

First: C=CC[C@@H]1C=C[C@H](ON=CC[C@@H]2C=C[C@H](OC(C)=O)[C@@H](COC(C)=O)O2)[C@@H](CO)O1
Second: CC(=O)OC[C@H]1O[C@H](CC=NO[C@H](C)c2cn([C@@H]3COC[C@H]3O)nn2)C=C[C@@H]1OC(C)=O
The z-score of the first is lower: -0.687 for the first, 0.0142 for the second.

Going from `C=CC[C@@H]1C=C[C@H](ON=C(C)CCN2CCCc3nc(C)c(C)cc32)[C@@H](CO)O1` to `CC(=O)OC[C@H]1O[C@H](CCON=C(C)CCN2CCCc3nc(C)c(C)cc32)C=C[C@@H]1OC(C)=O`, the z-score falls from -0.0021 to -0.0643.

Going from `CO[C@H]1COC(=O)[C@H](CCSC)NC(=O)CC=C[C@@H](C)[C@H](OC)COC(=O)[C@@H](OCc2ccccc2)C=C[C@@H]1C` to `CON=C(C)CCN1CCc2nc(-c3ccccc3)c(-c3ccccc3)cc2C1`, the z-score rises from 0.519 to 1.14.

Going from `CN1CCc2nc(-c3ccccc3)c(-c3ccccc3)cc2C1` to `CC(C)C(=O)N[C@H]1CCCN1C(=O)C=Cc1ccccc1`, the z-score falls from 0.639 to -1.03.

First: CCN1C(=O)[C@H]2[C@@H]3C(=CC[C@H]2C1=O)C(=O)[C@H]1O[C@H]1[C@H]3O
Second: CON=C(C)CCN1CCCCc2nc(C)c(C)cc21
The z-score of the first is lower: -2.17 for the first, 0.6 for the second.

First: CCOC(=O)[C@H](CC(C)C)NC(=O)CCC1CC(OC(=O)NCc2ccc3c(c2)OCO3)CC2(CCCC(COC(=O)NCCC(C)C)O2)O1 (stereo partly drawn)
Second: CC(=O)OC[C@H]1O[C@H](CCON=C(C)C)C=C[C@@H]1OC(C)=O
The z-score of the first is higher: 0.497 for the first, -0.0326 for the second.

Work on `COC(=O)CC=C[C@@H](C)[C@@H](C=NOC[C@@H](O)COCc1ccco1)NS(=O)(=O)c1ccc(C)cc1` yielded a z-score of -0.974.
